From PubChem BioAssay (NCI)
The panel holds about 83,000 compounds, 20% with a hit somewhere; the sample as a whole holds those more often.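 Interpretation: 100, growth as untreated; towards 0, rising growth inhibition; 0, no net growth; 0 to -100, cell death. Compounds scoring below 10 were considered active.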 Unmarked numbers belong to inactive results.

The molecules below were run on KM12 colon (assay: NCI-60 one-dose screen, 48 h (100 = growth as untreated, 0 = no growth, -100 = all killed)). Conditions: 10 µM unless noted.

Row | Compound | growth [%]
1 | CCSc1nc(Nc2ccc(S(=O)(=O)Nc3ccon3)cc2)c(C#N)c(-c2cccc(Br)c2)n1 | 95.1
2 | CCCCN1c2nc3ccccc3cc2Sc2cc3ccccc3nc21 | 68.3
3 | COc1cc(/C=C\C(C)=N\Nc2ccccc2)ccc1O | 52.8
4 | O=c1[nH]c(SCc2ccccc2)nc2nc(Nc3ccc(NC(=S)Nc4ccccc4)cc3)nc(-c3ccc(O)cc3O)c12 | 89.4
5 | O=C(Oc1ccccc1)C(Br)C(Br)c1ccccc1 (stereo unspecified) | 71.9
6 | O=c1oc2c(cc1-c1ccc([N+](=O)[O-])cc1)C(O)Oc1ccccc1-2 (stereo unspecified) | 95.4
